This is a sample that favours compounds with a hit; in the whole collection about 12% have one here.
G9a inh = qHTS Assay for Inhibitors of Histone Lysine Methyltransferase G9a; Histone-lysine N-methyltransferase EHMT2 (Homo sapiens), Q96KQ7; G9a H3K9 monomethylation, AlphaScreen, 2 h; Potency, µM (series often up to 102 µM), most hits filed as inhibitors; 350,000 tested, 8.8% active; AID 504332, 2011; further: nearly all actives have a fitted effect of over 75% in size
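Step 1: enzyme (final 20 nM) with compound, 15 min RT. Step 2: substrate peptide 500 nM and SAM 20 uM, 2 h RT. Step 3: anti-H3K9me1 antibody and AlphaScreen beads, 10 min, then plate read.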
BAZ2B inh = qHTS Assay for Inhibitors of BAZ2B; Potency, µM (series often up to 114 µM), actives largely listed as inhibitors; AID 504333, 2011; Bromodomain adjacent to zinc finger domain protein 2B (Homo sapiens), Q9UIF8; 360,000 tested, 4.4% active; AlphaScreen BAZ2B-H3K14Ac peptide displacement; further: nearly all actives have a fitted effect of over 60% in size
Target sequence (Q9UIF8 whole entry, looked up, the tested form may be a part): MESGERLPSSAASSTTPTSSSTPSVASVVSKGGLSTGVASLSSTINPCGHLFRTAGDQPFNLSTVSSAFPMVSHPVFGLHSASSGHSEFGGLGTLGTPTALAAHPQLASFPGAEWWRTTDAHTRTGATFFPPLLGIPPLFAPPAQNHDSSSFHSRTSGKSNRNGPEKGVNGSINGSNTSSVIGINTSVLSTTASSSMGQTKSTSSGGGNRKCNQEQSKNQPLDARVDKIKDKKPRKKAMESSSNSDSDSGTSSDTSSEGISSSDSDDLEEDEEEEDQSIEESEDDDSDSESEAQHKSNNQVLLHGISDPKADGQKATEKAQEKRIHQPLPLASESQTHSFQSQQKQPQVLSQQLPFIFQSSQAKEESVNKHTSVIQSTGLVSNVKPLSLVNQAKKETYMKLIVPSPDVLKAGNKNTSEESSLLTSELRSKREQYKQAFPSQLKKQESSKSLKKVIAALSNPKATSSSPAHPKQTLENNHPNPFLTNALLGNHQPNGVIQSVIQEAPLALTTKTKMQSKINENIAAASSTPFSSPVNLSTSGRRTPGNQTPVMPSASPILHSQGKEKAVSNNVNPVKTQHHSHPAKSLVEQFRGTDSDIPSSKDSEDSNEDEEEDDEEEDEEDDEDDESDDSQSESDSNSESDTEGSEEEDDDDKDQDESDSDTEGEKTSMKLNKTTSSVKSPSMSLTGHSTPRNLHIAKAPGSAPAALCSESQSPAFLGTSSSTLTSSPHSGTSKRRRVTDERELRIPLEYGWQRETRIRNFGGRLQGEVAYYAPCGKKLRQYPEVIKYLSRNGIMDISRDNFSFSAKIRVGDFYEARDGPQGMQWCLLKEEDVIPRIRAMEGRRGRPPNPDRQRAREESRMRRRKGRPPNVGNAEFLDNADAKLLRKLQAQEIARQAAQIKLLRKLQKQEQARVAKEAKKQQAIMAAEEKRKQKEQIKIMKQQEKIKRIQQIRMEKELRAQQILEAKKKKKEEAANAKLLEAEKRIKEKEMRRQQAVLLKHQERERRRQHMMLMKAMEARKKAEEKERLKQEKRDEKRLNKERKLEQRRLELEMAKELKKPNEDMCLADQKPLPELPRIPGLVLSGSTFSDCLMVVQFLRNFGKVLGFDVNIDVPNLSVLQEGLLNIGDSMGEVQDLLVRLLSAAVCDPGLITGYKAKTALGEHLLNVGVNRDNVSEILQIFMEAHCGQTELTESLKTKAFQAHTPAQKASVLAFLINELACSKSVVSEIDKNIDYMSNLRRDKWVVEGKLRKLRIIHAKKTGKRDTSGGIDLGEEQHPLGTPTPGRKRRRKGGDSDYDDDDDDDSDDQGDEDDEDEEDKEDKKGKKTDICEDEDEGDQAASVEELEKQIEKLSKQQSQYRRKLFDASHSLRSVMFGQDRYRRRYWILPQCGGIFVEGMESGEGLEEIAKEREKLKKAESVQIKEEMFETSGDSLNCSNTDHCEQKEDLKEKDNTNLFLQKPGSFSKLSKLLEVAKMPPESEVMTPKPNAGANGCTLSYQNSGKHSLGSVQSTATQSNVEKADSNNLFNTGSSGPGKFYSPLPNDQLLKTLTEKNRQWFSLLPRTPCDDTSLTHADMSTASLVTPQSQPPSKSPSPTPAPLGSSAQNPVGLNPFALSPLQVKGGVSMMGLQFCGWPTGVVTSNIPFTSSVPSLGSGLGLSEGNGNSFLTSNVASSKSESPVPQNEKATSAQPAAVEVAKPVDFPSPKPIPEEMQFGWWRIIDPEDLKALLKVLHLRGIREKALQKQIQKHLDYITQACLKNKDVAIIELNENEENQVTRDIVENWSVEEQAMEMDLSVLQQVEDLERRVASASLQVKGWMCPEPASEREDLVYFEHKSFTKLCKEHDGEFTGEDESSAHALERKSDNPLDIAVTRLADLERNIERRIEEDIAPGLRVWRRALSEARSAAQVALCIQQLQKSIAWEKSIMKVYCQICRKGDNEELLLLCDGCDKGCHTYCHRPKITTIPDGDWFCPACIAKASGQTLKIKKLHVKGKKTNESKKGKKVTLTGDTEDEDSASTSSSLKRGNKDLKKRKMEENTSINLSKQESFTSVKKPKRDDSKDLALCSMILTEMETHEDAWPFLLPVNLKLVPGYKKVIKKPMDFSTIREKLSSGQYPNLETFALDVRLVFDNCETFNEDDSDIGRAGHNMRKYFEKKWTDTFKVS
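BAZ2B (50 nM) with biotin-H3(5-23)K14Ac peptide (50 nM) in PBS pH 7.4, 0.01% Tween-20, preformed 30 min, then compound 30 min at room temperature; top concentration 110uM. AlphaScreen streptavidin donor/nickel chelate acceptor beads (10 ug/mL final), 20 min dark, signal read.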
L3MBTL1 inh = qHTS Assay for the Inhibitors of L3MBTL1 | AlphaScreen L3MBTL1–H3K9me1 peptide binding | Potency, µM (highest dose often 57.1 µM), usual class: inhibitors | 230,000 tested, 0.66% active; further: nearly all actives have a fitted effect of over 60% in size
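L3MBTL1 (50 nM) pre-complexed 30 min with biotinylated H3(1-15)K9me1 peptide (75 nM), then compounds added for 30 min at room temperature; AlphaScreen streptavidin donor/nickel chelate acceptor beads (10 ug/mL final) read after 30 min dark incubation.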
Sfp inh = qHTS Assay for Inhibitors of Bacillus subtilis Sfp phosphopantetheinyl transferase (PPTase); 4'-phosphopantetheinyl transferase ffp (Bacillus subtilis), Q9F4F7; AID 1490, 2009; Potency, µM, most hits filed as inhibitors; Biochemical Sfp PPTase activity, qHTS; 310,000 tested, 3.5% active;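 further: the enzyme is Sfp with the accession as filed and its product quenches rhodamine fluorescence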
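Step 1, compound plus 15 nM Sfp-PPTase, 15 min, room temperature. Step 2, add rhodamine-CoA (5 uM) and BHQ-2-YbbR (12.5 uM). Step 3, read 525/598 nm fluorescence at 0 and 30 min.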
HP1b chromo inh = HTS for Inhibitors of HP1-beta Chromodomain Interactions with Methylated Histone Tails; Chromobox protein homolog 1 (Homo sapiens), P83916; AlphaScreen HP1-beta / biotin-H3K9me3 peptide binding; Potency, µM (highest dose often 114 µM), most hits filed as inhibitors; 390,000 tested, 0.56% active; AID 540317, 2011; further: nearly all actives have a fitted effect of over 70% in size
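HP1-beta protein (50 nM final) preincubated 30 min at room temperature with biotinylated H3(1-18)K9me3 peptide (50 nM) in PBS pH 7.4, 0.01% Tween-20, then compound added for 30 min. AlphaScreen streptavidin donor/nickel chelate acceptor beads (10 ug/mL final), 30 min dark, luminescence read.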
JMJD2A Tudor inh = qHTS Assay for Inhibitors of JMJD2A-Tudor Domain. Lysine-specific demethylase 4A (Homo sapiens), O75164. AlphaScreen JMJD2A-Tudor / H3K4me3 peptide binding. Potency, µM (titrated, usually from 114 µM), most hits filed as inhibitors. 390,000 tested, 4.4% active; further: nearly all actives have a fitted effect of over 50% in size
Numbers stand for hits; – = inactive; ? = inconclusive; · = no result given; [ ] = another dose, or the depositor's remark. The call rests on the fitted dose curve; in most records, active means well fitted curve in the direction sought with a large enough effect; inconclusive means small, poorly fitted or top-dose-only effect, or another doubt; inactive means no such curve, though single readings can be large; an effect the other way counts as inactive or inconclusive.

SMILES | G9a inh | BAZ2B inh | L3MBTL1 inh | Sfp inh | HP1b chromo inh | JMJD2A Tudor inh
Cn1c(-c2nonc2N)nc2ccccc21 | 40µM | – | – | – | – | –
O=C(CCc1ccccc1)N(Cc1cccnc1)c1nc2c(F)cc(F)cc2s1 | – | – | · | · | – | –
Cc1sc(NC(=O)CSc2nc(O)cc(=O)[nH]2)nc1-c1ccccc1 | ? | ? | – | – | – | –
CN(C)C(=O)c1ccc(NC(=O)COC(=O)C2CCN(S(=O)(=O)c3ccc4c(c3)OCCO4)CC2)cc1 | 39.8µM | – | – | · | – | –
O=C(N/N=C/C1CC=CCC1)c1ccccc1O (stereo not drawn) | –[12.7 µM] | – | – | – | – | –
O=C(CC(NCc1cccnc1)C(=O)O)Nc1ccc(F)cc1 (stereo not drawn) | ? | – | · | · | – | –
CN(C)S(=O)(=O)c1ccc(NC(=O)CSc2nnnn2C)cc1 | 32µM | – | · | ? | – | –
COc1ccc(/C=C2\CCc3ccccc3C2=O)cc1O | 79µM | ? | · | – | – | ?
Brc1cccc(OCCCNC2CCCC2)c1 | 15.8µM | ? | – | – | – | 15.8µM
COCCCNC(=O)c1cnc2sc(N3CCCCCC3)nn2c1=O | – | – | · | · | – | –
CC(NS(=O)(=O)c1ccc(Br)s1)c1ccccc1 (stereo not drawn) | – | – | · | – | – | –
O=C1CC(N(O)C2CC(=O)N(Cc3ccccc3)C2=O)C(=O)N1Cc1ccccc1 (stereo not drawn) | · | – | – | 44.7µM | – | –
CCOc1c(C=C(C#N)C#N)c2ccccc2n1CC | 10µM | – | – | 50µM | – | ?
N#Cc1c(N)sc(=S)c2c1CCN(Cc1ccccc1)C2 | ? | 79µM | – | 3.5µM | · | ·
S=c1[nH]nc(-c2cccc3ccccc23)n1-c1cccnc1 | – | – | – | – | – | 20µM
Cc1nc(N)sc1-c1csc(NCc2ccccc2)n1 | 10µM | 32µM | – | 40µM | – | ?
COc1ccc2c(c1)nc(SCC(=O)c1ccc(Br)s1)n2C | 40µM | ? | – | 56µM | – | 56µM
COc1ccc(C(=O)COC(=O)c2cccnc2Cl)c(OC)c1 | – | 50.1µM | · | – | – | –
Fc1ccc(CSc2nnc(-c3cnccn3)n2Cc2ccco2)cc1 | –[12.7 µM] | – | · | – | – | –
CC(C)(C)c1cc(CN2CCCC(O)C2)c(O)c(C(C)(C)C)c1 (stereo not drawn) | ? | 79µM | · | – | – | ?
Cc1ccc(CNC(=O)[C@H]2C[C@@H]2[C@H](NP(=O)(c2ccccc2)c2ccccc2)c2ccccc2)o1 | 50µM | ? | – | 35µM | – | –
COc1cc(C2C(C#N)=C(N)Oc3cc(C)oc(=O)c32)cc2c1OCO2 (stereo not drawn) | ? | 56µM | · | – | – | –
CCCCNC(=O)c1sc(=S)n2c1[nH]c(=O)c1ccccc12 | ? | 50.1µM | – | – | – | 79.4µM
CCOC(=O)c1cc(-c2ccc(C)cc2)n(CCC(=O)NCCc2ccc(C)cc2)c1C | – | – | · | · | – | –
Cc1ccc(/C=N/n2c(C)nnc2C)o1 | – | – | – | – | – | ?
O=C(CC1Nc2cccc3cccc(c23)NC1=O)Nc1ccc(F)cc1 (stereo not drawn) | ? | ? | –[2.29 µM] | ? | – | –
COc1ccc(CN(C(=O)c2ccccc2F)C2CCS(=O)(=O)C2)cc1 (stereo not drawn) | – | – | · | · | – | –
